{
  "source": "the supplement of paper PMC9694430",
  "data": [
    {"tested_on": "T1, LOC_OS04G38480-cb003", "T1 sequence (whole entry)": "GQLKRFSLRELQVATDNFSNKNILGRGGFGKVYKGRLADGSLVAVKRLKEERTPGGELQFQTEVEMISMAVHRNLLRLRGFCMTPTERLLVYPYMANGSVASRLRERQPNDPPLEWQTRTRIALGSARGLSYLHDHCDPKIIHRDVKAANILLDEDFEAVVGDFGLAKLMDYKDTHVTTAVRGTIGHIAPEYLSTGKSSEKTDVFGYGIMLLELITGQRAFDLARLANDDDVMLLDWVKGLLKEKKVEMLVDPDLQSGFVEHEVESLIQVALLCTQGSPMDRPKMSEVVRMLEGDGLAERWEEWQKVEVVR", "test": "thermal shift delta Tm vs DMSO control; higher = stronger stabilization (binding)", "settings": "12.5 µM; protein concentration 2 µM", "how_it_was_run": "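Rice kinase domain constructs were expressed in E. coli, purified, and tested by differential scanning fluorimetry with compound added in DMSO. Each well of a 96-well plate held 19.5 μl of 2 μM kinase in 100 mM potassium phosphate pH 7.5, 150 mM NaCl, 10% glycerol and 5 × SYPRO Orange, and fluorescence was read from 25°C to 95°C at 0.05°C/s. The melting temperature shift is the mean of triplicates, taken against protein with DMSO alone after Boltzmann fitting.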", "units": {"thermal shift delta Tm": "°C"}, "values": [
      {"smiles": "COc1ccc(N(C(=O)Oc2c(C)cccc2C)c2ccnc(Nc3ccc(N4CCN(C)CC4)cc3)n2)c(OC)c1", "thermal shift delta Tm": 1.41},
      {"smiles": "COc1cc([C@@H]2c3cc4c(cc3[C@H](O)[C@H]3COC(=O)[C@@H]23)OCO4)cc(OC)c1OC", "note": "[Picropodophyllin (PPP)]", "thermal shift delta Tm": 0.78},
      {"smiles": "Cc1ccccc1-n1c(Cn2ncc3c(N)ncnc32)nc2cccc(C)c2c1=O", "thermal shift delta Tm": -0.52},
      {"smiles": "CC(C)(C)c1cc(C=C(C#N)C#N)cc(Br)c1O", "thermal shift delta Tm": -0.82},
      {"smiles": "COc1ccc2c(c1)/C(=C/c1cnc[nH]1)C(=O)N2", "thermal shift delta Tm": 2.32},
      {"smiles": "CC(C)(C)c1cc(C=C(C#N)C#N)cc(C(C)(C)C)c1O", "note": "[Tyrphostin 9]", "thermal shift delta Tm": 1.65},
      {"smiles": "Cn1cc(C2=C(c3cn(C4CCN(Cc5ccccn5)CC4)c4ccccc34)C(=O)NC2=O)c2ccccc21", "thermal shift delta Tm": 2.44},
      {"smiles": "CCN1CCN(C(=O)Cc2ccc(Nc3ncc(F)c(Nc4ccc(C(=O)Nc5ccccc5Cl)cc4)n3)cc2)CC1", "note": "[Aurora A Inhibitor I]", "thermal shift delta Tm": 3.38},
      {"smiles": "COc1ccc(C[C@H]2NC[C@H](O)[C@H]2OC(C)=O)cc1", "note": "[Anisomycin]", "thermal shift delta Tm": 0.22},
      {"smiles": "O=c1[nH]c2ccc(Cl)cc2c(N[C@@H]2CN3CCC2CC3)c1-c1nc2ccccc2[nH]1", "thermal shift delta Tm": 2.51},
      {"smiles": "C/C(O)=C(\\C#N)C(=O)Nc1cc(Br)ccc1Br", "thermal shift delta Tm": 1.9}
    ]}
  ]
}
